From PubChem BioAssay (Tox21)
Records with an inconclusive call do not appear. Entries that show only a call come without a potency. Calls of active or inactive are those of the source. Unless noted, calls come from the whole dose curve; as a rule, active = well fitted curve in the direction sought with a large enough effect in the repeat runs; inconclusive = weak or mixed curves; inactive = no such curve, though single readings can be large; an effect the other way counts as inactive or inconclusive.

What was measured:
[1] = qHTS assay to identify small molecule antagonists of the glucocorticoid receptor (GR) signaling pathway - cell viability counter screen (AID 720693); note: nearly all actives have a fitted effect of over 55% in size
[2] = qHTS assay for identifying genotoxic compounds that show differential cytotoxicity against isogenic chicken DT40 cell lines with known DNA damage response pathways - wild type cell line (AID 743012); note: nearly all actives have a fitted effect of over 60% in size; note: potency is the fitted concentration of half-maximal effect
Method in brief: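 Using parental DT40 (300 cells/well), compounds delivered in DMSO incubate 40 h at 37 C/5% CO2. CellTiter-Glo reagent then stands 30 min at room temperature, and luminescence gives cell viability.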

[3] = qHTS assay for identifying genotoxic compounds that show differential cytotoxicity against isogenic chicken DT40 cell lines with known DNA damage response pathways - Rad54/Ku70 mutant cell line (AID 743015); note: nearly all actives have a fitted effect of over 60% in size; note: potency is the fitted concentration of half-maximal effect
[4] = qHTS assay to identify small molecule antagonists of the androgen receptor (AR) signaling pathway - cell viability counter screen (AID 743033; note: nearly all actives have a fitted effect of over 45% in size; note: potency is the fitted concentration of half-maximal effect)
[5] = qHTS assay to identify small molecule antagonists of the androgen receptor (AR) signaling pathway using the MDA cell line - cell viability counter screen (AID 743041; note: nearly all actives have a fitted effect of over 45% in size; note: potency is the fitted concentration of half-maximal effect)
Method in brief: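 R1881-driven MDA-kb2 AR-luc cells, 3,000/well, were dosed with library compounds for 16 h; cell health came from CellTiter-Fluor fluorescence in the reporter wells.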

[6] = qHTS assay to identify small molecule antagonists of the thyroid receptor (TR) signaling pathway - cell viability counter screen (AID 743064); note: nearly all actives have a fitted effect of over 50% in size
Method in brief: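 Fluorescence from CellTiter-Fluor, added after 23.5 h exposure at 37 °C, reported viability of GH3.TRE-Luc cells co-treated with compound and 1 nM T3. Measured in the same wells as the luciferase TR readout.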

[7] = qHTS assay to identify small molecule antagonists of the thyroid receptor (TR) signaling pathway (AID 743065); note: series mostly up to about 70 µM; nearly all actives have a fitted effect of over 55% in size
Method in brief: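 Antagonism measured as loss of luciferase signal in GH3 cells stably carrying a TRE-luciferase reporter, co-treated with compound and T3 (1 nM final) for 23.5 h at 37 C. Viability was read in the same well by CellTiter-Fluor.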

[8] = tested on: thyroid hormone receptor (rat, GH3 cells); assay: qHTS assay to identify small molecule agonists of the thyroid receptor (TR) signaling pathway (AID 743066; calls by dose curve)
[9] = target: Estrogen receptor (Homo sapiens) (UniProt P03372); assay: qHTS assay to identify small molecule antagonists of the estrogen receptor alpha (ER-alpha) signaling pathway (AID 743069; active = well fitted curve in the direction sought with a large enough effect in the signal ratio in the repeat runs, not every such curve was filed as active; the % refers to the signal ratio)
Method in brief: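 Compound effects are measured against 17beta-estradiol stimulation in HEK293 cells with a UAS-controlled beta-lactamase reporter for ER-alpha. Exposure lasts 18 hr at 37C; LiveBLAzer B/G FRET substrate follows for 2 hr at room temperature.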

[10] = qHTS assay to identify small molecule antagonists of the estrogen receptor alpha (ER-alpha) signaling pathway - cell viability counter screen (AID 743074; calls by dose curve;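 note: HEK293 cells carrying ER-alpha-UAS-bla reporter stimulated with 17beta-estradiol; nearly all actives have a fitted effect of over 45% in size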)
[11] = target: Estrogen receptor (Homo sapiens) (UniProt P03372); assay: qHTS assay to identify small molecule agonists of the estrogen receptor alpha (ER-alpha) signaling pathway (AID 743075; calls by dose curve)
[12] = qHTS assay to identify small molecule antagonists of the estrogen receptor alpha (ER-alpha) signaling pathway using the BG1 cell line (AID 743080; calls by dose curve;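 note: BG1 cells stimulated with 17beta-estradiol alongside compound; series mostly up to about 70 µM; nearly all actives have a fitted effect of over 25% in size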)
Method in brief: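 Luciferase inhibition measured with ONE-Glo after 30 min at RT in BG1Luc4E2 cells given test compounds and 17beta-estradiol for 21.5 h at 37 C; CellTiter-Fluor viability read in the same wells beforehand.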

[13] = qHTS assay to identify small molecule antagonists of the estrogen receptor alpha (ER-alpha) signaling pathway using the BG1 cell line - cell viability counter screen (AID 743081);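 note: compound given together with 17beta-estradiol as the ER stimulus; series mostly up to about 70 µM; nearly all actives have a fitted effect of over 45% in size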
Aromatase (Homo sapiens) = Aromatase (Homo sapiens) (UniProt P11511); assay: qHTS assay to identify aromatase inhibitors (AID 743083); note: nearly all actives have a fitted effect of over 55% in size; note: potency is the fitted concentration of half-maximal effect
[14] = target: Estrogen receptor (Homo sapiens) (UniProt P03372); assay: qHTS assay to identify small molecule agonists of the estrogen receptor alpha (ER-alpha) signaling pathway using the BG1 cell line (AID 743079); note: nearly all actives have a fitted effect of over 20% in size; note: potency is the fitted concentration of half-maximal effect
[15] = qHTS assay for identifying genotoxic compounds that show differential cytotoxicity against isogenic chicken DT40 cell lines with known DNA damage response pathways - Rev3 mutant cell line (AID 743014); note: nearly all actives have a fitted effect of over 55% in size; note: potency is the fitted concentration of half-maximal effect
[16] = target: Androgen receptor (Homo sapiens) (UniProt P10275); assay: qHTS assay to identify small molecule antagonists of the androgen receptor (AR) signaling pathway (AID 743035; active = well fitted inhibition curve with a large enough effect in the signal ratio in the repeat runs, not every such curve was filed as active; the % refers to the signal ratio)
Method in brief: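 Using qHTS, AR-UAS-bla GripTite HEK293 cells received compound, then R1881, and were cultured 16 h at 37C/5% CO2 before a 2 h room-temperature LiveBLAzer B/G FRET substrate step and fluorescence measurement.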

[17] = target: Androgen receptor (Homo sapiens) (UniProt P10275); assay: qHTS assay to identify small molecule agonists of the androgen receptor (AR) signaling pathway (AID 743036; active = well fitted activation curve with a large enough effect in the signal ratio in the repeat runs, with a control signal flat, not every such curve was filed as active; the % refers to the signal ratio)
Method in brief: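 Fluorescence from a beta-lactamase FRET substrate served as read-out in AR-UAS-bla GripTite HEK293 cells. Cells were treated with DMSO-dissolved compounds for 16 h at 37C, then with LiveBLAzer B/G substrate for 2 h at room temperature.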

[18] = target: Androgen receptor (Homo sapiens) (UniProt P10275); assay: qHTS assay to identify small molecule agonists of the androgen receptor (AR) signaling pathway using the MDA cell line (AID 743040; note: nearly all actives have a fitted effect of over 20% in size)
Method in brief: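 After a 5 h incubation at 37C and 0% CO2, MDA-kb2 reporter cells were dosed with compounds in DMSO and kept 16 h under the same conditions. Luciferase activity was then read as luminescence with ONE-Glo.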

[19] = target: Androgen receptor (Homo sapiens) (UniProt P10275); assay: qHTS assay to identify small molecule antagonists of the androgen receptor (AR) signaling pathway using the MDA cell line (AID 743042; note: nearly all actives have a fitted effect of over 55% in size)
Method in brief: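 Antagonist mode: compounds plus R1881 agonist added to MDA-kb2 AR-luc cells, incubated 16 h at 37C. Luciferase reporter luminescence quantified, with multiplexed CellTiter-Fluor readout for cell viability.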

Chain of Aromatase (Homo sapiens) (P11511 whole entry, looked up): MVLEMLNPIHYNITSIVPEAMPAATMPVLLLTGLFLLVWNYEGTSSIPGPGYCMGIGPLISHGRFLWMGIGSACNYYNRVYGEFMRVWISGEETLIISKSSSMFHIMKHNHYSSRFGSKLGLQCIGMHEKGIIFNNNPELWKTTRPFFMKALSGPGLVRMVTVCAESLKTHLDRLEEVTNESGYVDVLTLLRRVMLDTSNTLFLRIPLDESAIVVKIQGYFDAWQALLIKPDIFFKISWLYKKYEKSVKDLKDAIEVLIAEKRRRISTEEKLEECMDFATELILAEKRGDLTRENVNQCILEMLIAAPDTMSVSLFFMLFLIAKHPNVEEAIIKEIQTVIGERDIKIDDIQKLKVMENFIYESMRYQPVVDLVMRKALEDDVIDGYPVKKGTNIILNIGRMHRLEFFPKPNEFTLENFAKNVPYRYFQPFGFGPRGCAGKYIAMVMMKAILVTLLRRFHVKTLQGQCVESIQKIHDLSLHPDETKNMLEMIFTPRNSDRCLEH
Chain of Androgen receptor (Homo sapiens) (P10275 whole entry, looked up): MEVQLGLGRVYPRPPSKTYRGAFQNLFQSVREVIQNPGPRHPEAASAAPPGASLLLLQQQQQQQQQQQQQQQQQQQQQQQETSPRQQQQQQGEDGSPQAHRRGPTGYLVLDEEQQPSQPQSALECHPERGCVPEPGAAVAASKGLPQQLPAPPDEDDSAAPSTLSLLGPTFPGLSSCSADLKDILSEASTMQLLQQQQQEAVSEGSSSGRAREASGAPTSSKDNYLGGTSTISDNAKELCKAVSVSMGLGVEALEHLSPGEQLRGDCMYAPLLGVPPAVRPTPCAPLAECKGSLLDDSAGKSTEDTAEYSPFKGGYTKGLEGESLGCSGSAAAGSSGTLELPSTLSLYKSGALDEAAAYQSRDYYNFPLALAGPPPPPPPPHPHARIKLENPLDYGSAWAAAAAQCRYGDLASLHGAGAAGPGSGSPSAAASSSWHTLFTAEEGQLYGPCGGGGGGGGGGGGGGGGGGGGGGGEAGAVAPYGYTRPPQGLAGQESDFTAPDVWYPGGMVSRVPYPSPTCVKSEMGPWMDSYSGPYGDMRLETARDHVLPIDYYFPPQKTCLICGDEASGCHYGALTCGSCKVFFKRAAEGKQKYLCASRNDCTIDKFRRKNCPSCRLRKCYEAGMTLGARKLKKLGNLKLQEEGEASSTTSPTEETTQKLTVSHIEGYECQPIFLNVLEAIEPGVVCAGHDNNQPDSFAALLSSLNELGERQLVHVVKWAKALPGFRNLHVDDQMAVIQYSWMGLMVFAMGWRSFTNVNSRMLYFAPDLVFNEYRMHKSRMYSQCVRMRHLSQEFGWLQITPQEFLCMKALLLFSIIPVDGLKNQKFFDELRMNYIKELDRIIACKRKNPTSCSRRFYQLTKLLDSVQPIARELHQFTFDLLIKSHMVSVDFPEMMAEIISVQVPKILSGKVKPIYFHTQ
Chain of Estrogen receptor (Homo sapiens) (P03372 whole entry, looked up): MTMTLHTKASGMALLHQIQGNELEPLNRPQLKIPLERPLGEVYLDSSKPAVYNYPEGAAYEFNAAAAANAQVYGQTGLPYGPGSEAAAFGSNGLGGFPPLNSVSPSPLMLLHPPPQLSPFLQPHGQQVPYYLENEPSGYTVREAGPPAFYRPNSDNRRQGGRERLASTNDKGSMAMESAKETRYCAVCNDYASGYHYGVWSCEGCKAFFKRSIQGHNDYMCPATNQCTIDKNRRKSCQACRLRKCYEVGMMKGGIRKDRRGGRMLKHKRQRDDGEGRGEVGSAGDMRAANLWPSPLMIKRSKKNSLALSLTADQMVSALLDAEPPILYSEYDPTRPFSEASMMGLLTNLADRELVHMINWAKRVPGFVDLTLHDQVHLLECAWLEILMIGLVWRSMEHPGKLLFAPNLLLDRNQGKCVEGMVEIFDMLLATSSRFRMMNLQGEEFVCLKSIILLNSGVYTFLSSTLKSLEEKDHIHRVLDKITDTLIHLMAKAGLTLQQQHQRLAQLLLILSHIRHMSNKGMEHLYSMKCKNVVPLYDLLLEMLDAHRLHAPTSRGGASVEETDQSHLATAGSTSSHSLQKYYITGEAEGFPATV

Structure (SMILES)	outcome [1]	Potency [2]	Potency [3]	Potency [4]	Potency [5]	Potency [6]	Potency [7]	outcome [8]	outcome [9]	outcome [10]	outcome [11]	Potency [12]	outcome [13]	Potency (Aromatase (Homo sapiens))	Potency [14]	Potency [15]	Potency [16]	outcome [17]	outcome [18]	Potency [19]
CC(=C(CCOC(=O)C(C)C)SSC(CCOC(=O)C(C)C)=C(C)N(C=O)Cc1cnc(C)nc1N)N(C=O)Cc1cnc(C)nc1N	inactive	inactive	inactive	inactive	inactive	inactive	inactive	inactive	inactive	inactive	inactive	inactive	inactive	inactive						
COc1cc(N)ccc1C	inactive	inactive	inactive	inactive	inactive		inactive	inactive		inactive			inactive							
CCCCN	inactive	inactive	inactive		inactive	inactive	inactive	inactive	inactive	inactive	inactive	inactive	inactive	inactive	inactive					
O=C1c2ccccc2C(=O)c2cc(S(=O)(=O)O)ccc21	inactive	inactive	inactive	inactive	inactive	inactive	inactive	inactive	inactive	inactive	inactive	inactive	inactive	inactive	inactive					
CNS(=O)(=O)CCc1ccc2[nH]cc(C3CCN(C)CC3)c2c1	inactive	inactive	inactive	inactive	inactive		inactive	inactive	inactive		inactive	inactive	inactive	inactive	inactive					
COc1cc(C(=S)N2CCOCC2)cc(OC)c1OC	inactive	inactive	inactive	inactive	inactive	inactive	inactive	inactive	inactive	inactive	inactive	inactive	inactive	inactive	inactive					
CCC(C)(CCC(C)C)C(=O)O (stereo unspecified)	inactive	inactive	inactive	inactive	inactive	inactive	inactive	inactive		inactive			inactive							
N[C@@H](CCC(=O)Nc1ccc([N+](=O)[O-])cc1)C(=O)O	inactive		inactive	inactive		inactive	inactive	inactive	inactive	inactive	inactive	inactive	inactive	inactive	inactive	inactive	inactive	inactive	inactive	inactive
CC(=O)N[C@@H](CCC(=O)O)C(=O)O	inactive	inactive	inactive	inactive	inactive	inactive	inactive	inactive		inactive			inactive	inactive						
CC(CN)CC(C)(C)CCN (stereo unspecified)	inactive	44.4 µM (active)	44.4 µM (active)	inactive	6.27 µM (active)	inactive	inactive	inactive		inactive			inactive	inactive						
CC(C)(C)c1n[nH]c(=S)n(N)c1=O	inactive		inactive	inactive	inactive	inactive	inactive	inactive	inactive	inactive	inactive	inactive	inactive	inactive	inactive	inactive				
CCCCCCCCSCC	inactive		inactive	inactive	inactive	inactive	inactive	inactive	inactive	inactive	inactive	inactive	inactive	inactive	inactive	inactive				
N#Cc1ccc(C(=O)O)cc1	inactive		61.1 µM (active)	inactive	inactive	inactive	inactive	inactive		inactive			inactive	inactive		30.6 µM (active)	inactive	inactive	inactive	inactive
CCCCOCCOC(=O)COc1nc(Cl)c(Cl)cc1Cl	inactive	inactive	inactive	inactive	inactive	inactive	inactive	inactive	inactive	inactive	inactive	inactive	inactive	inactive	inactive					
CC(C)OC(=O)CCCCC(=O)OC(C)C			inactive	inactive	inactive			inactive		inactive	inactive	inactive	inactive		inactive					
On1nnc2ccccc21	inactive			0.616 µM (active)	inactive	inactive	inactive	inactive	inactive		inactive	inactive	inactive	inactive	inactive					
Cc1cc(C(C)(C)C)c(O)c(C)c1CC1=NCCN1	inactive				inactive	inactive	inactive	inactive	inactive	inactive	inactive	inactive	inactive	inactive	inactive	inactive	inactive	inactive	inactive	inactive
CC(=O)/C=C/C1C(C)=CCC(C)C1(C)C (stereo unspecified)	inactive		48.6 µM (active)	inactive	inactive	inactive	inactive	inactive	inactive	inactive	inactive	inactive	inactive	inactive	inactive					
C[C@@H]1O[C@@H](O[C@@H]2[C@@H](O)[C@H](OCCc3ccc(O)c(O)c3)O[C@H](CO[C@@H]3O[C@H](CO)[C@@H](O)[C@H](O)[C@H]3O)[C@H]2OC(=O)/C=C/c2ccc(O)c(O)c2)[C@H](O)[C@H](O)[C@H]1O	inactive			inactive	inactive		inactive	inactive		inactive				inactive						
CCOC(=O)c1ccc(OC(=O)CCCCCN=C(N)N)cc1	inactive		inactive		inactive	inactive	inactive	inactive	inactive	inactive	inactive	inactive	inactive	inactive	14.3 µM (active)					
CCCOC(=O)C(C)O (stereo unspecified)					inactive		inactive	inactive	inactive	inactive	inactive	inactive	inactive		inactive		inactive	inactive	inactive	inactive

Structure (SMILES)	outcome [1]	Potency [2]	Potency [3]	Potency [4]	Potency [5]	Potency [6]	Potency [7]	outcome [8]	outcome [9]	outcome [10]	outcome [11]	Potency [12]	outcome [13]	Potency (Aromatase (Homo sapiens))	Potency [14]	Potency [15]	Potency [16]	outcome [17]	outcome [18]	Potency [19]
CN(CCOc1ccc(NS(C)(=O)=O)cc1)CCc1ccc(NS(C)(=O)=O)cc1	inactive		13.3 µM (active)	inactive	inactive	inactive	inactive	inactive		inactive	inactive	inactive	inactive	inactive	inactive					
O=S(=O)(O)c1cc(O)c2ccc(Nc3ccccc3)cc2c1	inactive		inactive	inactive	inactive	inactive	inactive	inactive	inactive	inactive	inactive	inactive	inactive	inactive		inactive				
COC(=O)CCCCCCCC(=O)OC	inactive		inactive	inactive	inactive	inactive	inactive	inactive	inactive	inactive	inactive	inactive	inactive	inactive	inactive	inactive				
CCCC/C=C/C=C\C=O	inactive		61.1 µM (active)		inactive	inactive		inactive	inactive	inactive	inactive	inactive	inactive	inactive	inactive			inactive	inactive	inactive
CC(C)CC(=O)O				inactive	inactive				inactive	inactive	inactive	inactive	inactive	inactive	inactive					
CC1=CCC(C(C)C)=CC1	inactive		inactive	inactive	inactive	inactive			inactive	inactive	inactive	inactive	inactive	inactive	inactive	inactive				
O=C(O)c1cc(Br)c(O)c(Br)c1	inactive		inactive	inactive	inactive	inactive	inactive	inactive		inactive			inactive	inactive			inactive	inactive	inactive	inactive
CCOc1cc([N+](=O)[O-])c(OCC)cc1N1CCOCC1		inactive	inactive	inactive	inactive	inactive		inactive		inactive	inactive	inactive	inactive	34.4 µM (active)	inactive					
CCCC/C=C\CCCCCCCCCC=O	inactive		inactive	inactive	inactive	inactive	inactive	inactive		inactive			inactive	inactive		inactive				
CC1COc2ccccc2N1 (stereo unspecified)	inactive		inactive	inactive	inactive	inactive	inactive	inactive		inactive			inactive	inactive		inactive				
Cc1cccc2nccnc12	inactive		inactive	inactive	inactive	inactive	inactive	inactive	inactive	inactive	inactive	inactive	inactive	inactive		inactive				
OC[C@H](Cc1cccc(O)c1)[C@H](CO)Cc1cccc(O)c1	inactive			inactive	inactive	inactive		inactive		inactive			inactive	inactive						
CC(C)(C)c1cc(CCC(=O)NN)cc(C(C)(C)C)c1O	inactive			inactive	inactive	inactive	inactive	inactive		inactive			inactive	inactive						
C#CC(C)N(C)C(=O)Nc1ccc(Cl)cc1 (stereo unspecified)	inactive			inactive	inactive	inactive	inactive	inactive		inactive			inactive	inactive				inactive	inactive	inactive
BrCc1cccc(Oc2ccccc2)c1	inactive			inactive		inactive	inactive	inactive		inactive			inactive	inactive			inactive		inactive	inactive
O=C(c1ccc(O)cc1)c1ccc(O)c(O)c1O	inactive			inactive		inactive	inactive	inactive					inactive	inactive						
COC(=O)CCc1ccc(OCC(O)CNC(C)C)cc1 (stereo unspecified)	inactive			inactive	inactive	inactive	inactive	inactive		inactive			inactive	inactive						
Nc1nnc(-c2cccc(Cl)c2Cl)c(N)n1		inactive	inactive	inactive	inactive	inactive	inactive	inactive		inactive			inactive	inactive		inactive				
NC(CO)C(=O)NNCc1ccc(O)c(O)c1O (stereo unspecified)	inactive		inactive	inactive	inactive	inactive	inactive	inactive	inactive	inactive	inactive	inactive	inactive	inactive	inactive		inactive	inactive	inactive	inactive
CCCN1C[C@H](CSC)C[C@@H]2c3cccc4[nH]cc(c34)C[C@H]21	inactive			inactive				inactive	inactive	inactive	inactive		inactive	inactive		inactive				
CCN(CC)CC(=O)Nc1c(C)cccc1C	inactive		inactive		inactive	inactive	inactive	inactive		inactive			inactive					inactive	inactive	inactive
